Data on 34 compounds can be found in the supplement of paper PMC13380429.

In test [1] the test system is Vero E6 infected with SARS-CoV-2. The test is described as follows: morphology score (similarity to uninfected cells); higher = more like uninfected cells. As to conditions: 24 h.
The test system is the same in test [2]. Put plainly: SARS-CoV-2 infection rate relative to infected DMSO; higher = more infection, active = 60 or less. The following applies: 24 h.

In test [1], `Cn1cc(C(=O)C(=O)N[C@H]2CN3CCC2CC3)c2ccccc21` (10 µM) registered a morphology score of 0.181. In addition, in test [2], the SARS-CoV-2 infection rate was 97.5% (inactive).

Take `Nc1ncnc2c1ncn2[C@@H]1O[C@H](COP(=O)(O)O)[C@@H](O)[C@H]1O` [adenosine-phosphate] (10 µM): the morphology score in test [1] is -0.114. For the same compound, the SARS-CoV-2 infection rate in test [2] was 113% (inactive).

On to `CS(=O)(=O)N(Cc1ccco1)C[C@@H](O)Cn1c2ccccc2c2ccccc21` (10 µM), for which the morphology score in test [1] was 0.000274. Further, in test [2], the SARS-CoV-2 infection rate was 91% (inactive).

`COc1ccc(CC(C)NCC(O)c2ccc(O)c(NC=O)c2)cc1` (stereo not drawn) [formoterol] (10 µM): the morphology score in test [1] came out at 0.0444. Further, the SARS-CoV-2 infection rate in test [2] is 100% (inactive).

In the case of `CC(C)C[C@@H](N)C(=O)N[C@H]1C(=O)N[C@@H](CC(N)=O)C(=O)N[C@H]2C(=O)N[C@H]3C(=O)N[C@H](C(=O)N[C@H](C(=O)O)c4cc(O)cc(O)c4-c4cc3ccc4O)[C@H](O)c3ccc(c(Cl)c3)Oc3cc2cc(c3O[C@@H]2O[C@H](CO)[C@@H](O)[C@H](O)[C@H]2O[C@H]2C[C@](C)(N)[C@H](O)[C@H](C)O2)Oc2ccc(cc2Cl)[C@H]1O` [norvancomycin] (10 µM), the morphology score in test [1] came to 0.00559. For the same compound, the SARS-CoV-2 infection rate in test [2] is 100% (inactive).

As to `CC1(C)OC[C@@H](COC(=O)CCc2ccc(OC[C@@H](O)CNCCNC(=O)N3CCOCC3)cc2)O1` [landiolol] (10 µM), in test [1], the morphology score is -0.108. For the same compound, the SARS-CoV-2 infection rate in test [2] is 113% (inactive).

`CC(C)(O)C(=O)Nc1ccc([N+](=O)[O-])c(C(F)(F)F)c1` [2-hydroxyflutamide] (10 µM): in test [1], the morphology score stood at 0.0933. In addition, the SARS-CoV-2 infection rate in test [2] is 108% (inactive).

Compound `COc1ccc(-c2cnc3c(-c4cccc5ncccc45)cnn3c2)cc1` (10 µM) yielded a morphology score in test [1] of 0.294. In test [2], the SARS-CoV-2 infection rate was 100% (inactive).

`CN1CCN(C(c2ccccc2)c2ccccc2)CC1` [cyclizine] (10 µM): the morphology score in test [1] was -0.126. In addition, in test [2], the SARS-CoV-2 infection rate was 108% (inactive).

Turning to `C[C@@H]1CN(Cc2ncccn2)C[C@H]1c1nc2c(cnn2C2CCOCC2)c(=O)[nH]1` (10 µM), in test [1], the morphology score was 0.11. Besides, the SARS-CoV-2 infection rate in test [2] is 108% (inactive).

In the case of `CC(=O)Nc1ccc(NC(=S)NC(=O)c2ccc(C(C)(C)C)cc2)cc1` [tenovin-1] (10 µM), the morphology score in test [1] was -0.0316. In addition, in test [2], the SARS-CoV-2 infection rate was 109% (inactive).

`CCOc1ccc(Nc2nc(-c3c(C)nc4ccccn34)cs2)cc1` (0.833333 µM): the morphology score in test [1] was -0.00134. Also, the SARS-CoV-2 infection rate in test [2] is 102% (inactive).

Consider `Cc1csc(-c2nnc(Nc3ccc(Oc4ncccc4-c4ccnc(N)n4)cc3)c3ccccc23)c1` (0.833333 µM), for which the morphology score in test [1] turned out to be 0.202. The SARS-CoV-2 infection rate in test [2] is 19.5% (active).

Regarding `COC(=O)C[C@](O)(CCC(C)(C)O)C(=O)O[C@@H]1C(OC)=C[C@]23CCCN2CCc2cc4c(cc2[C@H]13)OCO4` [harringtonine] (10 µM), the morphology score in test [1] is 0.555. For the same compound, the SARS-CoV-2 infection rate in test [2] is 49% (active).

Compound `Cc1[nH]c(/C=C2\C(=O)Nc3ccc(S(=O)(=O)Cc4c(Cl)cccc4Cl)cc32)c(C)c1C(=O)N1CCC[C@@H]1CN1CCCC1` (0.833333 µM) had a morphology score in test [1] of 0.159. Further, in test [2], the SARS-CoV-2 infection rate was 106% (inactive).

`C[C@H](N[C@@H](CCc1ccccc1)C(=O)O)C(=O)N1Cc2ccccc2C[C@H]1C(=O)O` [quinaprilat] (10 µM): the morphology score in test [1] was determined as 0.0914. The SARS-CoV-2 infection rate in test [2] is 106% (inactive).

Regarding `C=CCCCCCCCCC(=O)[O][Zn][O]C(=O)CCCCCCCCC=C` [zinc-undecylenate] (10 µM), in test [1], the morphology score was found to be 0.0826. The SARS-CoV-2 infection rate in test [2] was 110% (inactive).

For `COc1cccc(Nc2ncnn3ccc(CN4CC[C@@H](N)[C@H](O)C4)c23)c1` (0.833333 µM), the morphology score in test [1] is -0.24. Also, in test [2], the SARS-CoV-2 infection rate was 112% (inactive).

With `C[C@H](NCc1ccc(OCc2cccc(F)c2)cc1)C(N)=O` [safinamide] (10 µM), in test [1], the morphology score was -0.052. In test [2], the SARS-CoV-2 infection rate is 115% (inactive).

The compound `CNC(=O)[C@H]1O[C@@H](n2cnc3c(NCc4cccc(I)c4)ncnc32)[C@H](O)[C@@H]1O` (10 µM) registered a morphology score in test [1] of 0.156. Further, the SARS-CoV-2 infection rate in test [2] is 100% (inactive).

Consider `O=C(O)COc1ccc(/C=C2\SC(=O)NC2=O)cc1` (10 µM), for which, in test [1], the morphology score amounted to 0.0392. Besides, in test [2], the SARS-CoV-2 infection rate was 97% (inactive).

The compound `Cc1ccc2c(c1)c1c(n2CCc2ccc(C)nc2)CCN(C)C1` [latrepirdine] (10 µM) came in with a morphology score in test [1] of 0.241. Also, the SARS-CoV-2 infection rate in test [2] is 96.5% (inactive).

`O=C(/C=C/c1ccc(O)cc1)c1ccc(O)cc1O` [isoliquiritigenin] (10 µM) returned a morphology score in test [1] of 0.403. For the same compound, the SARS-CoV-2 infection rate in test [2] is 103% (inactive).

As to `S=P(N1CC1)(N1CC1)N1CC1` [thiotepa] (10 µM), the morphology score in test [1] was 0.127. Moreover, the SARS-CoV-2 infection rate in test [2] was 96% (inactive).

Consider `Cc1noc(NS(=O)(=O)c2cccc3c(N(C)C)cccc23)c1C` (10 µM), for which the morphology score in test [1] came to 0.115. For the same compound, in test [2], the SARS-CoV-2 infection rate is 95.5% (inactive).

For the compound `O=C1[C@H](CC[C@H](O)c2ccc(F)cc2)[C@@H](c2ccc(O)cc2)N1c1ccc(F)cc1` [ezetimibe] (10 µM), in test [1], the morphology score is 0.142. In addition, the SARS-CoV-2 infection rate in test [2] was 110% (inactive).

With `Cc1cc(O)cc2c1O[C@](C)(CCC[C@H](C)CCC[C@H](C)CCCC(C)C)CC2` [D-delta-tocopherol] (10 µM), in test [1], the morphology score was -0.14. In addition, in test [2], the SARS-CoV-2 infection rate was 112% (inactive).

`O=S1(=O)CCN(CN2CCS(=O)(=O)NC2)CN1` [taurolidine] (10 µM): the morphology score in test [1] is -0.0437. The SARS-CoV-2 infection rate in test [2] is 109% (inactive).

Regarding `CCOC(=O)c1c(CSc2ccccc2)n(C)c2cc(Br)c(O)c(CN(C)C)c12` [arbidol] (10 µM), the morphology score in test [1] stood at 0.126. In addition, the SARS-CoV-2 infection rate in test [2] is 87.5% (inactive).

With `O=C(/C=C/c1ccccc1)NC(NC(=S)Nc1cccc2cccnc12)C(Cl)(Cl)Cl` (stereo not drawn) [salubrinal] (10 µM), the morphology score in test [1] was -0.178. Besides, the SARS-CoV-2 infection rate in test [2] is 108% (inactive).

As for `Cn1c(-c2ccccc2)nnc1S(C)(=O)=O` (10 µM), the morphology score in test [1] turned out to be 0.268. The SARS-CoV-2 infection rate in test [2] was 86.5% (inactive).

Regarding `COc1ccccc1OCC(O)CN1CCN(CC(=O)Nc2c(C)cccc2C)CC1` (stereo not drawn) [ranolazine] (10 µM), in test [1], the morphology score was 0.0908. Further, the SARS-CoV-2 infection rate in test [2] is 101% (inactive).

For `CCCCCCCCCCC(=O)O[C@H]1CC[C@H]2[C@@H]3CCC4=CC(=O)CC[C@]4(C)[C@H]3CC[C@]12C` [Testosterone (undecanoate)] (10 µM), in test [1], the morphology score is 0.107. In test [2], the SARS-CoV-2 infection rate was 98.5% (inactive).

For the compound `O=C(/C=C/c1ccc(O)c(O)c1)OCCc1ccccc1` [caffeic-acid-phenethyl-ester] (10 µM), the morphology score in test [1] is -0.0125. Further, the SARS-CoV-2 infection rate in test [2] is 79% (inactive).
